Results: PubChem BioAssay (NCI)
The panel holds about 79,000 compounds, 15% with a hit somewhere; the sample as a whole holds those more often. Cut-off read from the data, not from the text of the source: active = growth inhibition above about 70%; inactive = the rest.

Key:
[1] = NCI Yeast Anticancer Drug Screen. Data for the rad50 strain (AID 155);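 note: 0% = growth of vehicle-only cultures of the same strain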; details: S. cerevisiae rad50 strain growth inhibition, hits give high values; at 50.0 µM unless noted
How it was run: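 Yeast carrying a defined DNA repair defect were exposed to test compounds, and growth was compared with vehicle-treated controls to give percent inhibition.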

[2] = NCI Yeast Anticancer Drug Screen. Data for the mec2-1 strain (AID 157); details: S. cerevisiae mec2-1 strain, hits give high values; at 50.0 µM unless noted
How it was run: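 Growth inhibition is read against vehicle-treated controls after compound exposure of the mec2-1 yeast strain, which is defective in DNA damage repair or cell cycle control.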

[3] = NCI Yeast Anticancer Drug Screen. Data for the sgs1 mgt1 strain (AID 161);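 note: 0% = growth of cultures given vehicle only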; details: S. cerevisiae sgs1 mgt1 strain, hits give high values; at 50.0 µM unless noted
How it was run: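 Percent growth inhibition was derived by comparing compound-exposed mutant yeast with vehicle-exposed cultures. The strain carries alterations in DNA damage repair.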

[4] = NCI Yeast Anticancer Drug Screen. Data for the cln2 rad14 strain (AID 165);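 note: 0% = growth equal to vehicle treated cultures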; details: S. cerevisiae cln2 rad14 strain, hits give high values; at 50.0 µM unless noted
How it was run: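 Growth inhibition, relative to vehicle-treated controls, is the read-out. The test organism is a yeast strain with defined genetic alterations, cln2 rad14.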

[5] = NCI Yeast Anticancer Drug Screen. Data for the bub3 strain (AID 167); details: S. cerevisiae bub3 mutant strain, hits give high values; at 50.0 µM unless noted
How it was run: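 Compounds were applied to a genetically altered yeast strain carrying a cell-cycle control defect. Growth inhibition was scored against vehicle-treated controls.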

[6] = NCI Yeast Anticancer Drug Screen. Data for the mlh1 rad18 strain (AID 175); details: S. cerevisiae mlh1 rad18 strain growth inhibition, hits give high values; at 50.0 µM unless noted
How it was run: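 Cells of a genetically altered yeast strain, deficient in DNA damage repair, were treated with compound. Their growth was then compared with that of vehicle-treated cultures to give inhibition.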

Measured: growth inhibition

CCOc1ccc(OCC)c(NC=O)c1
inactive: [1] -9% | [2] -20.1% | [3] -6.75% | [4] 8.4% | [5] -11.8% | [6] 2.95%

CCN(CC)CCn1c2cc3c(cc2c(=O)c2cccnc21)OCO3
inactive: [1] -18.1% | [2] -17.6% | [3] -29.4% | [4] 13.8% | [5] -34% | [6] 24.1%

NN=C(c1ccc([N+](=O)[O-])cc1)c1ccc([N+](=O)[O-])cc1
inactive: [1] -3.3% | [2] 0.55% | [3] -25.6% | [4] -9.65% | [5] 27% | [6] -0.7%

CC(=O)N1C=CC(=Cc2ccccc2)C=C1
inactive: [1] -0.15% | [2] 5.55% | [3] -30.6% | [4] -1.25% | [5] 12.8% | [6] 3.95%

CC1(C)Oc2nc[nH]c(=O)c2C1c1ccccc1 (stereo unspecified)
inactive: [1] 2.55% | [2] -4.5% | [3] -0.4% | [4] -20.1% | [5] -19.4% | [6] 5.35%

CCCCCCCCCCCCCCCCCC(=O)CBr
inactive: [1] 14% | [2] 9.9% | [3] 10.9% | [4] -25.4% | [5] 2.2% | [6] 38.9%

OCC1OCOC(CO)(CO)C1O (stereo unspecified)
inactive: [1] 1.15% | [2] 0.05% | [3] 8.1% | [4] -44.3% | [5] 21.7% | [6] 3.75%

O=C(O)/C(I)=C(\I)c1ccccc1
inactive: [1] -0.55% | [2] -6.7% | [3] 4.7% | [4] -9.3% | [5] 2.45% | [6] 8.5%

Clc1ccccc1/C=N\N=C\c1ccco1
inactive: [1] 8.3% | [2] -14.1% | [3] -9.05% | [4] -40.4% | [5] -11.1% | [6] 14.4%

O=C1c2scc(-c3ccc(F)cc3)c2-n2cccc21
inactive: [1] 7.8% | [2] 12.5% | [3] 7.6% | [4] 3.7% | [5] 8.65% | [6] 24.1%

O=P1(NC23CC4CC(CC(C4)C2)C3)OC(CCl)=NC1c1ccc(C2N=C(CCl)OP2(=O)NC23CC4CC(CC(C4)C2)C3)cc1 (stereo unspecified)
inactive: [1] -56.6% | [2] -32.7% | [3] -34.3% | [4] -12.8% | [5] -35.1% | [6] -57.2%

Cc1ccc(/C=C(/c2ccccc2)C(CC(=O)O)C(=O)O)cc1 (stereo unspecified)
inactive: [1] -4.75% | [2] -11.3% | [3] -6.85% | [4] -44.7% | [5] -6.35% | [6] -14.5%

CC1CN(CCO)CCN1Cc1ccccc1 (stereo unspecified)
inactive: [1] -12.6% | [2] -12.3% | [3] -16.6% | [4] -5.1% | [5] -12.6% | [6] -5.8%

O=C1C=C(Nc2ccccc2)C(=O)C=C1Nc1ccccc1
inactive: [1] -2.3% | [2] 1.65% | [3] 10% | [4] -42.2% | [5] 4.15% | [6] -6%

N#CCN1CCCCCC1
inactive: [1] -14.8% | [2] -20.5% | [3] -16.6% | [4] 4.2% | [5] -13.6% | [6] 9.8%

N#CC1C(=O)C(=O)N(c2ccccc2)C1=O (stereo unspecified)
inactive: [1] -6.1% | [2] -6.85% | [3] -24.7% | [4] 3.15% | [5] -1.85% | [6] -6.25%

Cc1ccc(OC/C=C/CSc2ccc(Br)cc2)cc1
inactive: [1] 4.95% | [2] 4.75% | [3] 2.4% | [4] -2.4% | [5] -19.9% | [6] -24.9%

O=[N+]([O-])c1ccc(N=Cc2ccc(N(CCF)CCF)cc2)cc1
inactive: [1] 6.9% | [2] 15.9% | [3] 16.1% | [4] -60% | [5] -9.2% | [6] 10.9%

N/N=C1/CCN2CCCc3cccc1c32
inactive: [1] 11.2% | [2] 2.75% | [3] 1.25% | [4] -27.4% | [5] -19.4% | [6] 10.1%

COC(=O)CC1CCS(=O)(=O)C1 (stereo unspecified)
inactive: [1] -6.6% | [2] 6.35% | [3] -5.7% | [4] -37.4% | [5] -4.4% | [6] 0%

CC1(CCC(=O)O)C(=O)C(=O)CC2C1CCC1(C)C(O)CCC21 (stereo unspecified)
inactive: [1] -9.5% | [2] -0.6% | [3] -7.25% | [4] 0.15% | [5] -4.1% | [6] -17.4%
